RORg inh = ROR gamma (mouse) transcription inhibition; Potency, µM (titrated, usually from 53.6 µM), for the others: at the highest dose activity change, negative = inhibition, hits mostly inhibitors; P51450; Drosophila S2 Gal4-RORgamma UAS-luciferase reporter, 20 h; hit rate 5.4% among 310,000; also: nearly all actives have a fitted effect of over 60% in size
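Luminescence from a UAS-regulated Photinus luciferase reporter in stably transfected Drosophila Schneider cells is measured; decreased signal marks ROR gamma inhibition. Fusion expression is induced by 700 uM copper sulfate for 20 hr.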
ALDH1A1 block = inhibitors of human aldehyde dehydrogenase 1A1; hit rate 7.3% among 220,000; Purified ALDH1A1, NADH fluorescence, propionaldehyde substrate; P00352; Potency, µM (top dose mostly 75.3 µM), without a hit: at the highest dose activity, negative = inhibition, hits mostly inhibitors; AID 1030; active = well fitted inhibition curve with a large enough effect, not every such curve was filed as active; inconclusive = small, poorly fitted or top-dose-only effect, or another doubt; inactive = no such curve, though single readings can be large or run the other way;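 also: plate controls were no enzyme wells and a reference inhibitor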
Gal4-VP16 FLuc = Gal4-VP16 reporter inhibition counter-screen; Drosophila S2 Gal4-VP16 UAS-luciferase, luminescence, 20 h; Potency, µM (series often up to 53.6 µM), inactives show top-dose activity, negative = inhibition, actives largely listed as inhibitors; hit rate 3.5% among 310,000;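 also: Gal4-VP16 expression switched on by copper sulfate through the metallothionein promoter; nearly all actives have a fitted effect of over 50% in size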
PLK1 PBD inh = blocks phosphopeptide binding to human PLK1 polo-box domain. hit rate 2.8% among 360,000. Plk1 PBD binding of FITC phosphopeptide, fluorescence polarization. AID 720504. Potency, µM, for the others: max response, negative = inhibition, hits mostly inhibitors. P53350; also: series mostly up to about 57 µM; nearly all actives have a fitted effect of over 65% in size
Target sequence (P53350 whole entry, looked up, the tested form may be a part): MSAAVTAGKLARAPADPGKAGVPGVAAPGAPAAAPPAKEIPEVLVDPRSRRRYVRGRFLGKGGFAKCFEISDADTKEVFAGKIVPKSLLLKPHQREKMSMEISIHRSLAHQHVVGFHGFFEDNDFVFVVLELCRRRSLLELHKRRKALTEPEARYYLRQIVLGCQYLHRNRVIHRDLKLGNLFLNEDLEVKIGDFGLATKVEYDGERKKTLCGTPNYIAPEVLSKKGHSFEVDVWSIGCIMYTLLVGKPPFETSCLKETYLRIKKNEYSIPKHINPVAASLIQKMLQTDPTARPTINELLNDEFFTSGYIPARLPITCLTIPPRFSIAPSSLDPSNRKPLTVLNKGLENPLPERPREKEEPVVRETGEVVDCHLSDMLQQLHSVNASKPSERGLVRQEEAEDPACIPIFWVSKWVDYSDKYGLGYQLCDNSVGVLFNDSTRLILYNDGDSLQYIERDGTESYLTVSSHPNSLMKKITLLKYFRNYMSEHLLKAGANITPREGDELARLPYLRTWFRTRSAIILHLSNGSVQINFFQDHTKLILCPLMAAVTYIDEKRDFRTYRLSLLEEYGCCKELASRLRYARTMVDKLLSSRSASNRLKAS
Sfp PPTase inh = blocks B. subtilis Sfp PPTase activity. Q9F4F7. hit rate 3.5% among 310,000. Potency, µM, inactives show largest response in the series, negative = inhibition, hits mostly inhibitors. AID 1490. Biochemical Sfp PPTase activity, qHTS;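 also: the enzyme is Sfp with the accession as filed and its product quenches rhodamine fluorescence; 0% = enzyme reaction without inhibitor and -100% = no enzyme wells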
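Step 1, compound plus 15 nM Sfp-PPTase, 15 min, room temperature. Step 2, add rhodamine-CoA (5 uM) and BHQ-2-YbbR (12.5 uM). Step 3, read 525/598 nm fluorescence at 0 and 30 min.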
* = called active by the depositor; [ ] = remark or other dose. The list is not random: actives were taken first. Their share in the collection is about 12%. Unless noted, calls follow the shape of the dose curve; as a rule, active = well fitted curve in the direction sought with a large enough effect; inconclusive = small, poorly fitted or top-dose-only effect, or another doubt; inactive = no such curve, though single readings can be large; an effect the other way counts as inactive or inconclusive. Unless noted, % is scaled to controls: 0 for no effect and ±100 for the full control effect; potency is read from the fitted curve at half-maximal effect.

`Cc1cccc(C)c1-c1ccc(CN2C(CC(C)C)C(=O)N(Cc3cn(CCO)nn3)CCS2(=O)=O)cc1` (stereo not given) gave PLK1 PBD inh -4%.
For O=C(Nc1nccs1)c1cc(-c2ccco2)nc2ccccc12 the results were RORg inh -27%, ALDH1A1 block inconclusive, Gal4-VP16 FLuc 7%, PLK1 PBD inh -23% and Sfp PPTase inh -79%.
Screening C=C1CCN(C(CC(C)C)C(=O)NCc2ccc(Cl)cc2)S(=O)(=O)c2ccccc21 (stereo not given) returned RORg inh 0%, Gal4-VP16 FLuc 18% and Sfp PPTase inh 9%.
`Cn1cnc(C(=O)N2CCc3ccccc3C2)c1C(=O)N1CCc2ccccc2C1` gave PLK1 PBD inh 21µM*.
`COc1ccc2c(c1)C(C)CC(C)(C)N2C(=O)Nc1ccccc1` (stereo not given) gave RORg inh 12%, Gal4-VP16 FLuc 14%, PLK1 PBD inh -17% and Sfp PPTase inh 8%.
`CCCCNC(=S)Nc1ccc([N+](=O)[O-])cc1` gave RORg inh -14%, ALDH1A1 block inconclusive, Gal4-VP16 FLuc 2%, PLK1 PBD inh -14% and Sfp PPTase inh 9%.
Screening Cc1ccc(/C=C/C(=O)c2nc3ccccc3[nH]2)cc1 returned RORg inh 6.3µM*, ALDH1A1 block 4%, Gal4-VP16 FLuc inconclusive, PLK1 PBD inh -2% and Sfp PPTase inh 23%.
O=C(COC(=O)CCc1nc2ccccc2c(=O)[nH]1)Nc1ccc(Cl)cn1 was read as RORg inh -39%, Gal4-VP16 FLuc 7%, PLK1 PBD inh 15µM* and Sfp PPTase inh 15%.
Cc1cc(C)c(CSc2ncc(-c3ccc([N+](=O)[O-])cc3)[nH]2)c(C)c1 was read as RORg inh 10µM*, ALDH1A1 block inconclusive, Gal4-VP16 FLuc 7.1µM*, PLK1 PBD inh -7% and Sfp PPTase inh 26%.
Screening NC(CCC(=O)NC(CCSC(CC(=O)O)C(=O)O)C(=O)NCC(=O)O)C(=O)O (stereo not given) returned RORg inh -19%, ALDH1A1 block 5%, Gal4-VP16 FLuc 7% and Sfp PPTase inh -24%.
For CCCN(CC(=O)Nc1ccccc1C)C(=O)COC(=O)CSc1ccc([N+](=O)[O-])cc1 the results were PLK1 PBD inh 19µM*.
`COc1ccc(OC)c(S(=O)(=O)Nc2ccc(C)c(C)c2)c1` gave RORg inh inconclusive, ALDH1A1 block inconclusive, Gal4-VP16 FLuc inconclusive, PLK1 PBD inh 5% and Sfp PPTase inh -2%.
For COc1ccccc1NC(=S)N(Cc1cccnc1)Cc1ccccc1Cl the results were RORg inh inconclusive, ALDH1A1 block inconclusive, Gal4-VP16 FLuc 1%[10 µM], PLK1 PBD inh 2% and Sfp PPTase inh 17%.
For COCCCNC(=S)Nc1cc(C)c(C)cc1C the results were RORg inh 7.1µM*, Gal4-VP16 FLuc 35µM*, PLK1 PBD inh -8% and Sfp PPTase inh 21%.
Screening COc1ccc(N=C2NC(=O)C(CC(=O)NCCc3ccc(OC)c(OC)c3)S2)cc1 (stereo not given) returned RORg inh 8%, ALDH1A1 block 11µM*, Gal4-VP16 FLuc 4%, PLK1 PBD inh 2% and Sfp PPTase inh 5%.
Screening COc1ccc(N2CCn3c2nc2c3c(=O)n(CCCc3ccccc3)c(=O)n2C)c(OC)c1 returned RORg inh inconclusive, ALDH1A1 block 20µM*, Gal4-VP16 FLuc -18%, PLK1 PBD inh -3% and Sfp PPTase inh 19%.
COc1ccc(/C=N/NC(C)(C)C)c(OC)c1 was read as RORg inh 1%, ALDH1A1 block 20µM*, Gal4-VP16 FLuc -13%, PLK1 PBD inh -24% and Sfp PPTase inh -13%.
Screening S=c1[nH]nc(COc2ccccc2)n1/N=C/c1ccccn1 returned RORg inh inconclusive, ALDH1A1 block inconclusive, Gal4-VP16 FLuc -14%, PLK1 PBD inh 0% and Sfp PPTase inh -70%.
Cn1c(=O)c(-c2cccs2)nc2cncnc21 was read as RORg inh -3%, ALDH1A1 block inconclusive, Gal4-VP16 FLuc 0% and Sfp PPTase inh -16%.
`COCCNC(=O)CSc1nnc(-c2ccccc2)c(-c2ccccc2)n1` gave RORg inh -3%, ALDH1A1 block 22µM*, Gal4-VP16 FLuc 13%, PLK1 PBD inh 3% and Sfp PPTase inh 10%.
`Cc1ccc(C)c(-c2cc(C(=O)NC3CC3)c3ccccc3n2)c1` gave RORg inh -4%, Gal4-VP16 FLuc 4%, PLK1 PBD inh -24% and Sfp PPTase inh -5%.
CCn1cc(C2=NC(CCSC)CO2)c2ccccc21 (stereo not given) was read as RORg inh 7.9µM*, ALDH1A1 block 3%, Gal4-VP16 FLuc inconclusive, PLK1 PBD inh 0% and Sfp PPTase inh -4%.
C/C=C\C1=C(CO)C(=O)[C@@H]2OC2C1=O (stereo not given in full) was read as RORg inh inconclusive, ALDH1A1 block 0.71µM*, Gal4-VP16 FLuc -25%[10 µM] and Sfp PPTase inh 3.2µM*.
`Cc1ccc(C(O)c2ncc(-c3ccc(Cl)cc3)[nH]2)cc1` (stereo not given) gave PLK1 PBD inh -2%.
COc1ccc(CCNC(=S)NC(=O)c2cccc([N+](=O)[O-])c2)cc1OC was read as RORg inh 13µM*, Gal4-VP16 FLuc 16µM*, PLK1 PBD inh -7% and Sfp PPTase inh 2%.
Screening COc1ccc(N2C(=O)CCC(C(=O)N3CCCCC3)C2c2ccc(OC)c(OC)c2)cc1 (stereo not given) returned RORg inh -31%, ALDH1A1 block 1%, Gal4-VP16 FLuc 23%, PLK1 PBD inh 0% and Sfp PPTase inh 20%.
C#Cc1ccc([C@@H]2C=C(C(=O)OCC=C)O[C@H](OCc3ccc(CO)cc3)C2)cc1 was read as RORg inh 30%, ALDH1A1 block 13µM*, Gal4-VP16 FLuc -7%, PLK1 PBD inh -20% and Sfp PPTase inh 8%.
Screening CC(C)=CCC/C(C)=C\COc1c2ccoc2cc2oc(=O)ccc12 returned RORg inh 32%, ALDH1A1 block inconclusive, Gal4-VP16 FLuc 12% and Sfp PPTase inh inconclusive.
For O=C(CC1OC(=O)c2ccccc21)Nc1ccccc1N1CCOCC1 (stereo not given) the results were RORg inh -7%[10 µM], ALDH1A1 block -7%, Gal4-VP16 FLuc 5%, PLK1 PBD inh -9% and Sfp PPTase inh 2%.
O=C(Nc1nnc(C2=COCCO2)o1)c1ccc(F)cc1 was read as RORg inh 0.89µM*, Gal4-VP16 FLuc 0.79µM*, PLK1 PBD inh 2% and Sfp PPTase inh 5%.
For FC(F)(F)c1ccccc1NC(=S)Nn1cnnc1 the results were RORg inh -31%, Gal4-VP16 FLuc -13%, PLK1 PBD inh 9.5µM* and Sfp PPTase inh 20µM*.

Assay outcomes deposited in PubChem by National Center for Advancing Translational Sciences (NCATS).
